Measured values: PubChem BioAssay (NCATS)
Values joined by “and” are separate entries in the source; they are usually repeats but may differ in a detail not shown here. Equal values may be shown once. Inconclusive results are not listed. Active and inactive are the calls of the source. Unless noted, calls come from the whole dose curve; as a rule, active = well fitted curve in the direction sought with a large enough effect; inconclusive = small, poorly fitted or top-dose-only effect, or another doubt; inactive = no such curve, though single readings can be large; an effect the other way counts as inactive or inconclusive.

Key:
[1] = Cell Viability - N2a (AID 540); conditions: N2a mouse neuroblastoma cell viability; activity change, negative = cytotoxicity: at 92.2 µM (top of the series);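 note: plate controls were DMSO alone for no effect and tamoxifen control for full effect; nearly all actives have a fitted effect of over 45% in size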
Summary of the method: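 Mouse neuroblastoma N2a cells, 1500/well, exposed to compounds 40 h at 37 °C in complete medium. Viability measured as cellular ATP by CellTiter-Glo luminescence; AC50 from Hill fits of concentration-response.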

[2] = Cell Viability - NIH 3T3 (AID 541);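 note: plate controls were DMSO alone for no effect and tamoxifen positive control for full effect; nearly all actives have a fitted effect of over 25% in size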
Summary of the method: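 Mouse NIH 3T3 fibroblasts, 1000 cells/well, rested 5 hr at 37 °C, then exposed to compound for 40 hr at 37 °C in complete medium. Viability read as intracellular ATP by CellTiter-Glo luminescence; AC50 from Hill-equation fits of concentration-response data.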

[3] = Cell Viability - HUV-EC-C (AID 542); note: % is set by controls: 0 for no effect and ±100 for the full control effect; nearly all actives have a fitted effect of over 35% in size
Summary of the method: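 HUV-EC-C human vascular endothelial cells, 1000/well, exposed to compound for 40 hr at 37 °C in complete medium. Intracellular ATP was read by CellTiter-Glo luminescence. AC50 came from Hill-equation fits of concentration-response data.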

[4] = Cell Viability - H-4-II-E (AID 543); note: % is set by controls: 0 for no effect and ±100 for the full control effect; nearly all actives have a fitted effect of over 35% in size
Summary of the method: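 Rat hepatoma H-4-II-E cells, 1500 per well, treated 40 h at 37 °C in complete medium. Cellular ATP read by CellTiter-Glo luminescence; AC50 from Hill fits of concentration-response.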

[5] = Cell Viability - SH-SY5Y (AID 544);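 note: 0% = DMSO alone and -100% = 100 µM tamoxifen; nearly all actives have a fitted effect of over 55% in size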
Summary of the method: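 SH-SY5Y human neuroblastoma cells (1500/well) incubated 5 h, then compound-treated 40 h at 37 °C in complete medium. Viability read as intracellular ATP by CellTiter-Glo luminescence after 20 min; AC50 from Hill-equation fits of qHTS concentration-response.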

[6] = Cell Viability - Renal Proximal Tubule (AID 545);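 note: 0% = DMSO only and -100% = 100 µM tamoxifen; nearly all actives have a fitted effect of over 40% in size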
Summary of the method: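 Viability taken as intracellular ATP (CellTiter-Glo luminescence) after 40 hr, 37 °C compound treatment of primary proximal tubule cells from rat kidney, 1000 cells/well; Hill-equation fits of qHTS concentration-response data gave AC50.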

[7] = Cell Viability - Mesenchymal (AID 546);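 note: cells exposed to compound for 40 hours before reading; 0% = DMSO only and -100% = 100 µM tamoxifen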
Summary of the method: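 AC50 values reflect the drop in intracellular ATP in a human kidney mesenchymal line derived from normal glomeruli. Treatment lasts 40 hr at 37 °C in complete medium, and the signal comes from CellTiter-Glo luminescence.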

[8] = Cellular Toxicity (caspase-3) HepG2 (AID 654);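 note: cells exposed to compound for 16 hours before reading; 0% = DMSO alone and 100% = caspase signal from 100 µM tamoxifen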
Summary of the method: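 HepG2 cells (1500/well) were treated 16 h at 37 °C in complete medium, then caspase 3/7 activity was read by Caspase-Glo luminescence. Data were normalized to DMSO and 100 uM tamoxifen; AC50 came from Hill-equation fits of qHTS concentration-response.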

[9] = Cellular Toxicity (caspase-3) Jurkat (AID 655);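 note: cells exposed to compound for 16 h at 37 °C before reading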
Summary of the method: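 Luminescent Caspase-Glo 3/7 read-out (20 min, room temperature) after 16 h compound treatment at 37 C of 5000 Jurkat cells per well. AC50 derived by Hill-equation fitting, scaled between DMSO basal and 100 uM tamoxifen stimulation.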

[10] = Cellular Toxicity (caspase-3) HUV-EC-C (AID 656);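 note: 0% = DMSO basal and 100% = 100 µM tamoxifen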
Summary of the method: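 Luminescent Caspase-Glo 3/7 readout after 16 h, 37 °C compound exposure of HUV-EC-C endothelial cells, 1000 per well, complete medium. AC50 derived by Hill fitting, with DMSO as baseline and 100 uM tamoxifen as full activation.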

[11] = Cellular Toxicity (caspase-3) SHSY5Y (AID 657)
Summary of the method: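 Luminescent Caspase-Glo 3/7 read-out, 1 hr room temperature, follows 16 hours of compound treatment of SH-SY5Y cells at 37 °C. Normalization: DMSO basal, 10 uM staurosporine as 100%; AC50 values from Hill-equation concentration-response fits.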

[12] = Cellular Toxicity (caspase-3) BJ (AID 658);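 note: 0% = DMSO basal and 100% = 10 µM staurosporine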
Summary of the method: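 Readout: Caspase-Glo 3/7 luminescence increase in BJ cells after 16 hr treatment at 37 °C. Staurosporine and tamoxifen served as positive controls; AC50 values came from Hill modelling of data normalized to DMSO and 10 uM staurosporine.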

[13] = Cellular Toxicity (caspase-3) MRC-5 (AID 659);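 note: 0% = DMSO basal and 100% = 10 µM staurosporine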
Summary of the method: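 Concentration-dependent caspase 3/7 activation is measured in human normal lung fibroblasts (MRC-5) following 16-hour treatment. AC50 values come from standard Hill-equation modeling of luminescence normalized to DMSO and 10 uM staurosporine.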

[14] = Cellular Toxicity (caspase-3) Mesangial (AID 660);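 note: cells exposed to compound for 16 h before the caspase read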
Summary of the method: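 Human renal glomerular mesangial cells, 1000/well, 5 h at 37 C before 16 h compound treatment. Caspase-Glo 3/7 luminescence after 20 min; normalized to DMSO and 100 uM tamoxifen, AC50 from Hill fit.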

[15] = Cellular Toxicity (caspase-3) SK-N-SH (AID 661);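 note: 0% = DMSO basal and 100% = 10 µM staurosporine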
Summary of the method: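 Human SK-N-SH neuroblastoma cells, 1500/well, were exposed to compounds for 16 hours at 37 °C. Caspase-Glo 3/7 luminescence was normalized to DMSO (basal) and 10 uM staurosporine (100%), and AC50 came from a Hill fit.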

[16] = Cellular Toxicity (caspase-3) H-4-II-E (AID 663);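 note: cells exposed to compound for 16 hr before readout; 0% = DMSO basal and 100% = 100 µM tamoxifen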
Summary of the method: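 Apoptosis induction is scored as increased luminescence from caspase 3/7 substrate cleavage in rat hepatoma H-4-II-E cells exposed to compound for 16 hr. Activity is scaled between DMSO and 100 uM tamoxifen.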

[17] = biological target: Mitogen-activated protein kinase 10 (Mus musculus) (UniProt Q61831); experiment: JNK3 AlphaScreen Assay (AID 530; active = well fitted curve in either direction with a large enough effect, not every such curve was filed as active;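 note: kinase came from lysate of stimulated human HepG2 cells; signal reports phosphorylation of biotinylated GST-cJun 1-79 at Ser73 with 10 µM ATP; % is set by controls: 0 for no effect and ±100 for the full control effect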)
Summary of the method: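 Compound titrations were preincubated 15 minutes at room temperature with substrate, antibody and pre-activated JNK3-containing HepG2 lysate. Reactions were started with 10 uM ATP and stopped with EDTA-containing bead buffer for AlphaScreen detection.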

[18] = biological target: Glucocorticoid receptor (Homo sapiens) (UniProt P04150); experiment: GR-GFP Redistribution (AID 450;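 active = compounds whose dose series gives a full or clear partial fitted curve of increased nuclear translocation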; note: potency is the fitted concentration of half-maximal effect); conditions: U2OS GR-GFP nuclear translocation, laser cytometry, 2 h
Glucocorticoid receptor (Homo sapiens), sequence (P04150 whole entry, looked up, the tested form may be a part): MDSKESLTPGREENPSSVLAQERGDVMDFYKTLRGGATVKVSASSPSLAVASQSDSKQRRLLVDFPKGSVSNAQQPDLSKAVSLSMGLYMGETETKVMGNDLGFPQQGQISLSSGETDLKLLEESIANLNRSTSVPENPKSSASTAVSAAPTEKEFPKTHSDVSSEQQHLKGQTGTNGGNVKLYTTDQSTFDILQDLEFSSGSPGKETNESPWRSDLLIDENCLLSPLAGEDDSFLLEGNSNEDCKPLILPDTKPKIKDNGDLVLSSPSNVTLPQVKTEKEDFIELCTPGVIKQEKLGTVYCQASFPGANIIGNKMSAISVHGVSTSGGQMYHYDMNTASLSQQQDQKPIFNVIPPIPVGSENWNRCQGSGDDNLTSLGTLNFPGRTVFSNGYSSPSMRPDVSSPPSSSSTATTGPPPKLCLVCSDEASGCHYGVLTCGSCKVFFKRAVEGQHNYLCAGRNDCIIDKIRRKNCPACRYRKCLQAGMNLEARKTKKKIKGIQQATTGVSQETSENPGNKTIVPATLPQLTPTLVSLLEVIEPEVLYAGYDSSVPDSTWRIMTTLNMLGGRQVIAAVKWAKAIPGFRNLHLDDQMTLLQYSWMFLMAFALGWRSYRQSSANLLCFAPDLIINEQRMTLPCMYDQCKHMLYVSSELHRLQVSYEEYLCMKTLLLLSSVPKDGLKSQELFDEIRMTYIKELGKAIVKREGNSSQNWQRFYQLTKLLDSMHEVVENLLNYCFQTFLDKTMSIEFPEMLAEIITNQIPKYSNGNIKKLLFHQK

[19] = biological target: Glucocorticoid receptor (Homo sapiens) (UniProt P04150); experiment: GR-EFC Redistribution (AID 451; calls by dose curve; note: potency is the fitted concentration of half-maximal effect); conditions: CHO-K1 GR-EFC translocation, beta-gal luminescence, 2 h
Summary of the method: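 Translocation of GR-ED fusion to nuclear EA restores b-gal, read by luminescence after 1 h room-temperature detection. Engineered CHO-K1 biosensor cells, 1,000/well, exposed 2 h at 37 C to titrations up to 46 uM final.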

[20] = biological target: 3',5'-cyclic-AMP phosphodiesterase 4B (Homo sapiens) (UniProt Q07343); experiment: qHTS Assay for Inhibitors of PDE-IV (AID 607; active = well fitted activation curve with a large enough effect in the main read-out, with a control signal flat, not every such curve was filed as active; note: % of control where 0% means no effect)
3',5'-cyclic-AMP phosphodiesterase 4B (Homo sapiens), sequence (Q07343 whole entry, looked up): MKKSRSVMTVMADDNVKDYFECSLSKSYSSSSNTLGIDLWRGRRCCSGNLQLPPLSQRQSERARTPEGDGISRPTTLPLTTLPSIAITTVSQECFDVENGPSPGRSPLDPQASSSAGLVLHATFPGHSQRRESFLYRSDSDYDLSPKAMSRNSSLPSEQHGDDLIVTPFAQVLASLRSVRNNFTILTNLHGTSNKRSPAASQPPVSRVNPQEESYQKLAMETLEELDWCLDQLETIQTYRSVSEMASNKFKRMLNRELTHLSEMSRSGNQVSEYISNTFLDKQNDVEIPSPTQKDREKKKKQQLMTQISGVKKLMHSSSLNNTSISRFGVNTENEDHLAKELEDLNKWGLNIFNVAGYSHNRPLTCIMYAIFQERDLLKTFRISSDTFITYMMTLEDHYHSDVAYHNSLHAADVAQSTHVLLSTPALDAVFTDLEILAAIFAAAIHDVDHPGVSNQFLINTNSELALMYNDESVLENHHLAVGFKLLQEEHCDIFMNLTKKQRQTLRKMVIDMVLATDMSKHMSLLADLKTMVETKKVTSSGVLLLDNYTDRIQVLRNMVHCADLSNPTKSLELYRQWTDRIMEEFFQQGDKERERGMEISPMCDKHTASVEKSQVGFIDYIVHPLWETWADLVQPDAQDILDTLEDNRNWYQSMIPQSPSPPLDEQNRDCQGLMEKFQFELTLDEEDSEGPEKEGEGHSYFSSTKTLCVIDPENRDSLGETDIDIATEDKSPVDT
Summary of the method: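 HEK293 ACTOne cells with CNG channel (1000/well), endogenous PDE4; membrane potential dye, compounds up to 22.9 uM final. Fluorescence Ex 535/Em 590; RO 20-1724 (100 uM final) as reference.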

C1CCC(NC2CCCCC2)CC1
inactive: activity change, negative = cytotoxicity [1] 3.55% and 8.48% | Potency [2] | Potency [3] | Potency [4] | Potency [5] | Potency [6] | Potency [7] | outcome [8] | outcome [9] | outcome [10] | outcome [11] | outcome [12] | outcome [13] | outcome [14] | outcome [15] | outcome [16]

Nc1ccc([N+](=O)[O-])cc1
inactive: outcome [17] | activity change, negative = cytotoxicity [1] 0.412% | Potency [2] | Potency [3] | Potency [4] | Potency [5] | Potency [6] | Potency [7] | outcome [8] | outcome [9] | outcome [10] | outcome [11] | outcome [12] | outcome [13] | outcome [14] | outcome [15] | outcome [16]

c1ccc2sc(C3(N4CCCCC4)CCCCC3)cc2c1
inactive: Potency [18] > 46 µM | Potency [19] > 46 µM | Potency [20]

CC[C@@]1(O)C(=O)OCc2c1cc1n(c2=O)Cc2cc3ccccc3nc2-1
inactive: Potency [18] > 46 µM and > 20.6 µM | Potency [19] > 46 µM and > 20.6 µM | Potency [20]

Nc1ccc(Sc2ccc(N)cc2)cc1
inactive: activity change, negative = cytotoxicity [1] -14% | Potency [2] | Potency [3] | Potency [5] | Potency [6] | Potency [7] | outcome [8] | outcome [9] | outcome [10] | outcome [11] | outcome [12] | outcome [13] | outcome [14] | outcome [15] | outcome [16]

O=C(O)COc1ccccc1
inactive: activity change, negative = cytotoxicity [1] -9.54% | Potency [2] | Potency [3] | Potency [4] | Potency [5] | Potency [6] | Potency [7] | outcome [8] | outcome [9] | outcome [10] | outcome [11] | outcome [12] | outcome [13] | outcome [14] | outcome [15] | outcome [16]

CN(C)NC(=O)CCC(=O)O
inactive: activity change, negative = cytotoxicity [1] -4.24% | Potency [2] | Potency [3] | Potency [4] | Potency [5] | Potency [6] | Potency [7] | outcome [8] | outcome [9] | outcome [10] | outcome [11] | outcome [12] | outcome [13] | outcome [14] | outcome [15] | outcome [16]

O=[N+]([O-])c1c2ccccc2cc2ccccc12
inactive: activity change, negative = cytotoxicity [1] -0.277% | Potency [2] | Potency [3] | Potency [4] | Potency [6] | Potency [7] | outcome [8] | outcome [9] | outcome [10] | outcome [11] | outcome [12] | outcome [13] | outcome [14] | outcome [15] | outcome [16]
